Laboratory results published in PubChem BioAssay (NCATS).
Inconclusive results are not listed. Entries that show only a call come without a potency. Unmarked numbers belong to inactive results. The source made the active and inactive calls. Calls follow the shape of the full dose curve. Bridge positions count the residues as written; N and C are the ends. Square brackets hold non-standard residues; d marks the D form. Peptide text beside a SMILES is read from it. hArg = N=C(N)NCCCC[C@H](N)C(=O)O; Mpa = O=C(O)CCS

Assay: Cytotoxicity counterscreen for inhibitors of SARS-CoV-2 cell entry (AID 1645845); also: nearly all actives have a fitted effect of over 50% in size
Details: cell viability (SARS-CoV-2 entry assay cells); series mostly up to 57.1 µM; activity change, negative = cytotoxicity: at the top concentration
Procedure, shortened: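 After a 15 min room-temperature ATPLite 1step step, luminescence reflected ATP remaining in HEK293-ACE2 cells exposed to compound for 1 h plus 48 h at 37 C, with percent activity set by cell and no-cell controls.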
Potency is read from the fitted curve at half-maximal effect.

Compound | outcome | activity change, negative = cytotoxicity [%] | Potency
CCCCNc1ccc(C(=O)OCCN(CC)CC)cc1 | inactive |  | 
CCN(CC)CCOC(=O)C1(c2ccccc2)CCCC1 |  | 2.05 | 
O=C1N(c2ccccc2)c2ccccc2C1(Cc1ccncc1)Cc1ccncc1 | inactive |  | 
CCOC(=O)Nc1ccc(NCc2ccc(F)cc2)nc1N | inactive |  | 
CN1CCCC(n2nc(Cc3ccc(Cl)cc3)c3ccccc3c2=O)CC1 (centres undefined) | inactive |  | 
CO[C@@H]1[C@@H](O[C@@H]2O[C@H](C)[C@@H](O[C@H]3C[C@@](C)(O)[C@@H](O)[C@H](C)O3)[C@H](N(C)C)[C@H]2O)[C@@H](CC=O)C[C@@H](C)[C@@H](O[C@@H]2CC[C@H](N(C)C)[C@@H](C)O2)/C=C/C=C/C[C@@H](C)OC(=O)C[C@H]1OC(C)=O |  | -12.4 | 
CN(Cc1cc(Br)cc(Br)c1N)C1CCCCC1 |  |  | inactive
CC[C@H](c1ccc(O)cc1)[C@@H](CC)c1ccc(O)cc1 |  | -18.8 | 
CCCCN(CCCC)CC(O)c1cc(Cl)cc2c1-c1ccc(Cl)cc1/C2=C/c1ccc(Cl)cc1 (centres undefined) |  | 1.17 | 
Oc1ccc(CCNCCCCCCNCCc2ccccc2)cc1O |  | -4.56 | 
Cc1nnc(C(=O)NC(C)(C)c2nc(C(=O)NCc3ccc(F)cc3)c(O)c(=O)n2C)o1 | inactive |  | 
C=CCOc1ccccc1OCC(O)CNC(C)C (centres undefined) | inactive |  | 
CN(C)CCOC(c1ccccc1)c1ccccc1 |  | 0.599 | 
Cc1cc2nc3ccc(=[N+](C)C)cc-3sc2cc1N |  |  | 22.4 µM (active)
O=C(Nc1ccc(Cl)cc1)Nc1ccc(Cl)c(C(F)(F)F)c1 |  |  | 22.4 µM (active)
C=C1c2cccc(O)c2C(O)=C2C(=O)[C@]3(O)C(O)=C(C(N)=O)C(=O)[C@@H](N(C)C)[C@@H]3[C@@H](O)[C@H]12 |  | 3.74 | 
Cc1ccc(C(=O)Oc2ccc(C(O)CNC(C)(C)C)cc2OC(=O)c2ccc(C)cc2)cc1 (centres undefined) | inactive |  | 
C#C[C@]1(O)CC[C@H]2[C@@H]3CCc4cc(OC)ccc4[C@H]3CC[C@@]21C |  |  | inactive
CC1CCCCN1CCCOC(=O)c1ccc(OC2CCCCC2)cc1 (centres undefined) | inactive |  | 
O=C1OC2(c3ccccc31)c1cc(I)c(O)c(I)c1Oc1c2cc(I)c(O)c1I | inactive |  | 

Compound | outcome | activity change, negative = cytotoxicity [%] | Potency
CCCOC(C(=O)OC1CCN(C)CC1)(c1ccccc1)c1ccccc1 |  | -15.2 | 
CN1C[C@H](C(=O)N[C@]2(C)O[C@@]3(O)[C@@H]4CCCN4C(=O)[C@H](Cc4ccccc4)N3C2=O)C[C@@H]2c3cccc4[nH]cc(c34)C[C@H]21 | inactive |  | 
CCOC(=O)[C@H](CCc1ccccc1)N[C@@H](C)C(=O)N(CC(=O)O)C1Cc2ccccc2C1 | inactive |  | 
O=C(Nc1ccc(S(=O)(=O)N2CCOCC2)cc1)c1cc(Cl)ccc1NS(=O)(=O)c1ccc(Cl)s1 | inactive |  | 
CN(C)CCOC1=Cc2ccccc2Sc2ccc(Cl)cc21 |  | -25.7 | 
CCN(CC)CCOc1ccccc1C(=O)CCc1ccccc1 | inactive |  | 
O=c1[nH]c(=O)c2[nH]c(=O)[nH]c2[nH]1 | inactive [at 11.3 µM] |  | 
CCOCCOC(=O)/C=C/c1ccc(OC)cc1 | inactive |  | 
CC(=O)Nc1ccc(S(=O)(=O)Nc2ccc([N+](=O)[O-])cc2)cc1 | inactive |  | 
CC(C)C(=O)OCc1cccc(OC(=O)[C@@H]2N3C(=O)[C@@H](NC(=O)Cc4ccccc4)[C@H]3SC2(C)C)c1 | inactive |  | 
CCCCCCCCCCCCCCCC[N+](C)(C)Cc1ccccc1 |  |  | 22.4 µM (active)
O=C1C(CCS(=O)c2ccccc2)C(=O)N(c2ccccc2)N1c1ccccc1 (centres undefined) | inactive |  | 
CCCCOc1cc(C(=O)OCCN(CC)CC)ccc1N | inactive |  | 
NC(=O)[C@@H]1CSSCCC(=O)N[C@@H](CCCCN=C(N)N)C(=O)NCC(=O)N[C@@H](CC(=O)O)C(=O)N[C@@H](Cc2c[nH]c3ccccc23)C(=O)N2CCC[C@H]2C(=O)N1 ([Mpa][hArg]GDWPC-NH2; disulfide 1-7) | inactive |  | 
C/C=C(/C(=C/C)c1ccc(O)cc1)c1ccc(O)cc1 |  | -18.7 | 
CCN(CC)CCOC(=O)C(Cc1cccc2ccccc12)CC1CCCO1 (centres undefined) | inactive |  | 
CCCCN1CCCC[C@H]1C(=O)Nc1c(C)cccc1C |  | -10.4 | 
c1ccc(CN(CC2=NCCN2)c2ccccc2)cc1 | inactive |  | 
Cn1cc(C(=O)[C@@H]2CCc3nc[nH]c3C2)c2ccccc21 | inactive |  | 
